Reference: PubChem BioAssay AID1159580 (chemical genetic matrix, 2015)
Hit rate of the full screen: of about 5,500 compounds, about 2,000 (36%) were called active. About 18% were inconclusive and are not listed. Cut-off read from the data, not from the text of the source: active = normalized growth mostly below about 0.91 (no sharp cut-off); inconclusive = no clear call, values can overlap the other calls; inactive = mostly above about 0.92. The list shows a part of the results.

Experiment: chemical genetic growth profiling, strain panel (AID 1159580);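 note: tested at 20 µM; growth read once vehicle control cultures reached saturation at 30 °C; 1 = growth at the plate median or of vehicle wells; lower values mean less growth of the strain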
Details: growth OD

Measured: normalized growth

C[C@@H]1CC(Cl)CC[C@H]1C(=O)OC(C)(C)C (some centres not stated)
inactive: S. cerevisiae deletion strains, locus YJR075W, strain HOC1, active compounds read low 0.964 | S. cerevisiae deletion strains, locus YKL009W, strain mrt4, active compounds read low 1 | S. cerevisiae deletion strains, locus YKL068W, active compounds read low 0.98 | S. cerevisiae deletion strains, locus YKL085W, strain MDH1 (second series), active compounds read low 0.977 | S. cerevisiae deletion strains, locus YKL085W, strain MDH1, active compounds read low 0.977 | S. cerevisiae deletion strains, locus YKL160W, strain elf1, active compounds read low 1.02 | S. cerevisiae deletion strains, locus YKL190W, strain CNB1, active compounds read low 0.981 | S. cerevisiae deletion strains, locus YKR001C, strain vps1, active compounds read low 1.01 | S. cerevisiae deletion strains, locus YKR026C, strain gcn3, active compounds read low 0.985 | S. cerevisiae deletion strains, locus YKR091W, strain srl3, active compounds read low 0.982 | S. cerevisiae deletion strains, locus YLL001W, strain dnm1, active compounds read low 0.979 | S. cerevisiae deletion strains, locus YLL026W, active compounds read low 0.983 | S. cerevisiae deletion strains, locus YLL041C, strain sdh2, active compounds read low 0.982 | S. cerevisiae deletion strains, locus YLR027C, strain aat2, active compounds read low 0.982 | S. cerevisiae deletion strains, locus YLR039C, strain RIC1, active compounds read low 1 | S. cerevisiae deletion strains, locus YLR058C, strain SHM2, active compounds read low 0.991 | S. cerevisiae deletion strains, locus YLR102C, strain apc9, active compounds read low 0.991 | S. cerevisiae deletion strains, locus YLR113W, strain HOG1, active compounds read low 0.999 | S. cerevisiae deletion strains, locus YLR221C, strain rsa3, active compounds read low 1.01 | S. cerevisiae deletion strains, locus YLR258W, strain gsy2, active compounds read low 0.97 | S. cerevisiae deletion strains, locus YLR262C, strain YPT6 (second series), active compounds read low 0.965 | S. cerevisiae deletion strains, locus YLR262C, strain YPT6, active compounds read low 0.957 | S. cerevisiae deletion strains, locus YLR268W, strain sec22, active compounds read low 0.976 | S. cerevisiae deletion strains, locus YLR320W, strain mms22, active compounds read low 0.954 | S. cerevisiae deletion strains, locus YLR330W, strain CHS5, active compounds read low 0.99 | S. cerevisiae deletion strains, locus YLR342W, strain FKS1 (second series), active compounds read low 1.05 | S. cerevisiae deletion strains, locus YLR342W, strain FKS1, active compounds read low 0.98 | S. cerevisiae deletion strains, locus YLR357W, strain rsc2, active compounds read low 0.985 | S. cerevisiae deletion strains, locus YLR370C, strain arc18, active compounds read low 0.991 | S. cerevisiae deletion strains, locus YLR371W, strain rom2, active compounds read low 1 | S. cerevisiae deletion strains, locus YLR384C, strain iki3, active compounds read low 0.982 | S. cerevisiae deletion strains, locus YLR418C, strain cdc73, active compounds read low 0.972 | S. cerevisiae deletion strains, locus YML016C, strain PPZ1, active compounds read low 0.992 | S. cerevisiae deletion strains, locus YML032C, strain rad52, active compounds read low 0.967 | S. cerevisiae deletion strains, locus YML120C, strain ndi1, active compounds read low 1 | S. cerevisiae deletion strains, locus YML124C, strain tub3, active compounds read low 0.983 | S. cerevisiae deletion strains, locus YMR058W, strain fet3, active compounds read low 0.976 | S. cerevisiae deletion strains, locus YMR078C, strain ctf18, active compounds read low 0.985 | S. cerevisiae deletion strains, locus YMR125W, strain sto1, active compounds read low 0.962 | S. cerevisiae deletion strains, locus YMR129W, active compounds read low 0.961 | S. cerevisiae deletion strains, locus YMR205C, strain PFK2, active compounds read low 0.928 | S. cerevisiae deletion strains, locus YMR223W, strain ubp8, active compounds read low 1.04 | S. cerevisiae deletion strains, locus YMR231W, strain pep5, active compounds read low 0.995 | S. cerevisiae deletion strains, locus YMR263W, strain SAP30, active compounds read low 0.976 | S. cerevisiae deletion strains, locus YMR307W, strain GAS1, active compounds read low 1 | S. cerevisiae deletion strains, locus YNL067W, strain RPL9B, active compounds read low 0.959 | S. cerevisiae deletion strains, locus YNL071W, strain lat1, active compounds read low 0.985 | S. cerevisiae deletion strains, locus YNL128W, strain TEP1, active compounds read low 0.971 | S. cerevisiae deletion strains, locus YNL153C, strain GIM3, active compounds read low 0.986 | S. cerevisiae deletion strains, locus YNL183C, strain NPR1, active compounds read low 0.948 | S. cerevisiae deletion strains, locus YNL209W, strain ssb2, active compounds read low 0.989 | S. cerevisiae deletion strains, locus YNL233W, strain BNI4, active compounds read low 0.997 | S. cerevisiae deletion strains, locus YNL248C, strain rpa49, active compounds read low 1.01 | S. cerevisiae deletion strains, locus YNL250W, strain rad50, active compounds read low 0.987 | S. cerevisiae deletion strains, locus YNL271C, strain bni1, active compounds read low 0.976 | S. cerevisiae deletion strains, locus YNL298W, strain CLA4, active compounds read low 0.979 | S. cerevisiae deletion strains, locus YNL307C, strain MCK1, active compounds read low 0.995 | S. cerevisiae deletion strains, locus YNL322C, strain KRE1 (second series), active compounds read low 0.996 | S. cerevisiae deletion strains, locus YNL322C, strain KRE1, active compounds read low 0.956 | S. cerevisiae deletion strains, locus YNR049C, strain mso1, active compounds read low 0.971 | S. cerevisiae deletion strains, locus YNR052C, strain pop2, active compounds read low 0.989 | S. cerevisiae deletion strains, locus YOL006C, strain TOP1, active compounds read low 0.991 | S. cerevisiae deletion strains, locus YOL012C, strain htz1 0.765 | S. cerevisiae deletion strains, locus YOL147C, strain pex11, active compounds read low 0.992 | S. cerevisiae deletion strains, locus YOR001W, strain rrp6, active compounds read low 1 | S. cerevisiae deletion strains, locus YOR061W, strain CKA2, active compounds read low 0.993 | S. cerevisiae deletion strains, locus YOR069W, strain VPS5, active compounds read low 0.989 | S. cerevisiae deletion strains, locus YOR070C, strain gyp1, active compounds read low 0.991 | S. cerevisiae deletion strains, locus YOR080W, strain dia2, active compounds read low 0.98 | S. cerevisiae deletion strains, locus YOR083W, strain WHI5, active compounds read low 1.04 | S. cerevisiae deletion strains, locus YOR106W, strain vam3, active compounds read low 1 | S. cerevisiae deletion strains, locus YOR136W, strain idh2, active compounds read low 0.996 | S. cerevisiae deletion strains, locus YOR144C, strain elg1, active compounds read low 0.991 | S. cerevisiae deletion strains, locus YOR184W, strain ser1, active compounds read low 0.935 | S. cerevisiae deletion strains, locus YOR231W, strain MKK1, active compounds read low 1.01 | S. cerevisiae deletion strains, locus YOR265W, strain rbl2, active compounds read low 0.986 | S. cerevisiae deletion strains, locus YOR270C, strain vph1, active compounds read low 0.928 | S. cerevisiae deletion strains, locus YOR290C, strain snf2, active compounds read low 0.92 | S. cerevisiae deletion strains, locus YOR316C, strain cot1, active compounds read low 0.969 | S. cerevisiae deletion strains, locus YPL051W, strain arl3, active compounds read low 1 | S. cerevisiae deletion strains, locus YPL055C, strain LGE1, active compounds read low 0.864 | S. cerevisiae deletion strains, locus YPL078C, strain atp4, active compounds read low 1 | S. cerevisiae deletion strains, locus YPL106C, strain sse1, active compounds read low 0.962 | S. cerevisiae deletion strains, locus YPL240C, strain hsp82, active compounds read low 0.982 | S. cerevisiae deletion strains, locus YPL241C, strain CIN2, active compounds read low 0.997 | S. cerevisiae deletion strains, locus YPL256C, strain CLN2, active compounds read low 1.01 | S. cerevisiae deletion strains, locus YPR119W, strain clb2, active compounds read low 0.977 | S. cerevisiae deletion strains, locus YPR141C, strain kar3, active compounds read low 0.979 | S. cerevisiae deletion strains, locus YPR163C, strain tif3, active compounds read low 0.992 | S. cerevisiae deletion strains, locus YPR167C, strain met16, active compounds read low 0.977 | S. cerevisiae deletion strains, strain wtn01, active compounds read low 0.977 | S. cerevisiae strains, strain wild type, active compounds read low 0.984
